Compound activity deposited in PubChem by National Center for Advancing Translational Sciences (NCATS).
KDM4E inh: inhibitors of human JMJD2E histone demethylase; JMJD2E catalytic domain, FDH-coupled NADH fluorescence (FDH is formaldehyde dehydrogenase); B2RXH2; Potency, µM (top dose mostly 57.1 µM), hits mostly inhibitors; actives 1.6% (n = 230,000); further: nearly all actives have a fitted effect of over 50% in size
Target sequence (B2RXH2 1-337 limits assumed): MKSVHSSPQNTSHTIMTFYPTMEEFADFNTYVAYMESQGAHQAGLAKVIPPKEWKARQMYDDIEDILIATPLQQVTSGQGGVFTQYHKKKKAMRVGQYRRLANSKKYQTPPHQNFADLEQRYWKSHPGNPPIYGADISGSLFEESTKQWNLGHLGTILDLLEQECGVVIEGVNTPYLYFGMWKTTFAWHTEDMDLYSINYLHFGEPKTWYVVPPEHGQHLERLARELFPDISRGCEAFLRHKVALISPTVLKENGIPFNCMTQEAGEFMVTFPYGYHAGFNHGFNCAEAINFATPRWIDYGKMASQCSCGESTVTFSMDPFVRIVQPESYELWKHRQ
PNC assembly inh: blocks assembly of the perinucleolar compartment; PC3M PTB-GFP, PNC prevalence imaging, 16 h; hits give low values; activity change (PNC), negative = inhibition, % at 10 µM; actives 3.1% (n = 140,000); AID 2417;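 active means readout at or below -70, meaning at least 70% loss of cells showing the perinucleolar compartment, a nuclear body marking cancer cells; inconclusive means readout between -30 and a set limit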
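PC3M cells stably expressing PTB-GFP, 750–1000 cells/well, treated 16 h at 37 °C with compound (23 nl of library stock), in duplicate. After paraformaldehyde fixation and Hoechst stain, imaged at 20x; PNC prevalence scored by image analysis.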
ALDH1A1 inh: ALDH1A1 (human) enzyme inhibition; Purified ALDH1A1, NADH fluorescence, propionaldehyde substrate; Potency, µM (titrated, usually from 75.3 µM), hits mostly inhibitors; actives 7.3% (n = 220,000); P00352
HPGD inh: blocks human HPGD enzyme activity; P15428; Potency, µM, most hits filed as inhibitors; purified HPGD, NADH fluorescence kinetic, PGE2 substrate; actives 4.3% (n = 150,000)
Target sequence (P15428 whole entry, looked up): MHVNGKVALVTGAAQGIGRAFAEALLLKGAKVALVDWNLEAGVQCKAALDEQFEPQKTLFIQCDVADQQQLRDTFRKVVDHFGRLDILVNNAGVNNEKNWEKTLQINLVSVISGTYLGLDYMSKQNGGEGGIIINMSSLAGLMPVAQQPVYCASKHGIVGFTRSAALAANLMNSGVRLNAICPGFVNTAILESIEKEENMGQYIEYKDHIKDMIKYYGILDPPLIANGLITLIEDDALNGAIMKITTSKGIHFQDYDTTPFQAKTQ
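NADH formation kinetics: reaction with 30 uM PGE2 and 1 mM NAD+ (final), 20 nM enzyme, Tris-HCl pH 8 with Tween 20, after 15 min compound preincubation at room temperature. Fluorescence change, last versus first of five reads.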
Large screens that a line does not name were inactive. Hits are enriched below; roughly 11% of the tested compounds scored in any of these assays. Unless noted, the call rests on the fitted dose curve; in most records, active means well fitted inhibition curve with a large enough effect (not every such curve was filed as active); inconclusive means small, poorly fitted or top-dose-only effect, or another doubt; inactive means no such curve, though single readings can be large or run the other way.

CC1CCC(O)([C@](C)(C(=O)O)c2ccccc2)CC1 (some centres undefined)	none (no result: KDM4E inh, PNC assembly inh)
CCN(CC)S(=O)(=O)c1cccc(-c2n[nH]c(=S)n2/N=C/c2ccc(OC)cc2)c1	KDM4E inh inconclusive, ALDH1A1 inh inconclusive, HPGD inh 15.8µM
N=C(N)SC(c1ccccc1)c1ccccc1	none (no result: KDM4E inh, PNC assembly inh)
COC(=O)C1=C(C)Nc2nnnn2C1c1cc(OC)ccc1OC (centres undefined)	PNC assembly inh inconclusive (no result: HPGD inh)
NC(=O)COC(=O)c1ccc2c(c1)S(=O)(=O)N=C1CCCCCN12	ALDH1A1 inh 8.9µM
O=C(NCc1ccc(F)cc1)c1ccc(CS(=O)(=O)Cc2ccc(F)cc2)o1	none
Cc1nc2c(sc3nc4c(cc32)COC(C)(C)C4)c(=O)o1	KDM4E inh inconclusive, ALDH1A1 inh 28.2µM
O=C(NCc1ccccn1)Nc1ccc(Cl)c(Cl)c1	PNC assembly inh -84
CC1=NN(C(=O)c2ccccc2-n2cccc2)C(O)(C(F)(F)F)C1 (centres undefined)	none
CCCCC(O)(CCN1CCOCC1)c1ccc(Cl)cc1 (centres undefined)	ALDH1A1 inh 28µM
O=c1c2ccccc2nc(-c2ccccc2)n1Cc1ccccc1	PNC assembly inh inconclusive, ALDH1A1 inh 16µM
O=C(O)Cc1sc(Nc2ccc(Cl)cc2)nc1-c1cccs1	KDM4E inh inconclusive, ALDH1A1 inh 1µM (no result: PNC assembly inh, HPGD inh)
Cc1cc(Nc2cccc(Cl)c2)nc(NCc2ccccc2)n1	KDM4E inh inconclusive, PNC assembly inh -94.1
COC(=O)c1c(-c2c(Cl)cccc2Cl)noc1NC(=O)NN1CCCCC1	none (no result: PNC assembly inh, HPGD inh)
CCNC(=O)NC(=O)C(C)OC(=O)c1cccn1C (centres undefined)	none (no result: PNC assembly inh, HPGD inh)
COc1cc([N+](=O)[O-])cc(/C=N/NC(=O)CC#N)c1O	KDM4E inh inconclusive, ALDH1A1 inh 14µM (no result: PNC assembly inh, HPGD inh)
CCCOc1ccc(N2C(=O)CC(N(O)c3ccccc3)C2=O)cc1 (centres undefined)	PNC assembly inh -89, ALDH1A1 inh inconclusive
COc1ccccc1CCn1c(=O)c(-c2cccc(Cl)c2)nc2cncnc21	none (no result: KDM4E inh, PNC assembly inh, HPGD inh)
CCN(CC)S(=O)(=O)c1ccc(NC(=O)COC(=O)CNS(=O)(=O)/C=C/c2ccccc2)cc1	ALDH1A1 inh 1µM
CCOCCCNC(=S)Nc1ccc(S(N)(=O)=O)cc1	HPGD inh 14µM
O=C(O)CN(c1ccccc1)S(=O)(=O)c1cc(C(F)(F)F)cc(C(F)(F)F)c1	none (no result: PNC assembly inh, HPGD inh)
Cc1ccc(/C=C(\CCC(=O)O)c2nc3ccccc3s2)cc1[N+](=O)[O-]	PNC assembly inh inconclusive, ALDH1A1 inh inconclusive
N#CC1=C(N)SC2(CCCCC2)SC1c1ccccc1 (centres undefined)	ALDH1A1 inh 25µM, HPGD inh inconclusive
CCn1cc(C(=O)NNC(=O)c2ccc(Cl)cc2)c(=O)c2ccc(C)nc21	none (no result: PNC assembly inh, HPGD inh)
CCN(CC)S(=O)(=O)c1ccc(NC(=O)CSc2nnc(-c3ccc(F)cc3)o2)cc1	PNC assembly inh -107
CC1CN(C(=O)c2scc3c2OCCO3)CC(C)O1 (centres undefined)	none
CC(C)N(C)CCOC(=O)C1COc2ccccc2O1 (centres undefined)	none (no result: PNC assembly inh, ALDH1A1 inh, HPGD inh)
Cc1noc(NC(=O)Nc2ccccc2F)c1C#N	none (no result: KDM4E inh, PNC assembly inh)
N=C1C(c2ccccc2)=C(O)CN1c1cccc(S(=O)(=O)N2CCOCC2)c1	none (no result: PNC assembly inh, ALDH1A1 inh, HPGD inh)
CN(c1ccccc1)S(=O)(=O)c1ccc(C(=O)Nc2nccs2)cc1	none
Cc1ccc(NC(=S)N/N=C/c2c(Cl)cccc2Cl)c(C)c1	PNC assembly inh -98.3
O=C(c1cc2cc(Br)cc(Br)c2oc1=O)N1CCCC1	ALDH1A1 inh inconclusive, HPGD inh 28µM
COc1cc([N+](=O)[O-])cc(/C=N/NC(=O)c2ccc(C)nc2)c1O	KDM4E inh 14µM
CC(C)N1C(=O)CC2(CC[N+](C)(CCOC(=O)C(c3ccccc3)c3ccccc3)CC2)C1=O (centres undefined)	ALDH1A1 inh 25µM, HPGD inh inconclusive
COCCCNC(=O)COc1ccc(Br)cc1Cl	PNC assembly inh -90
COC(=O)/C(C#N)=C(/Nc1ccc(F)c(Cl)c1)C(F)(F)F	none (no result: PNC assembly inh, ALDH1A1 inh, HPGD inh)
COc1ccc(C(=O)CSc2nnnn2Cc2ccccc2)cc1	ALDH1A1 inh 12.6µM
Clc1ccccc1Nc1ncnc2c1nnn2Cc1ccccc1	PNC assembly inh inconclusive, ALDH1A1 inh inconclusive, HPGD inh 22µM
CCOC(=O)C1=NO[C@@]2(C=C(Br)C3(OCCCO3)[C@H]3O[C@H]32)C1	none (no result: KDM4E inh, PNC assembly inh, HPGD inh)
COc1ccc(N=C2NC(=O)C(CC(=O)NCCc3ccc(OC)c(OC)c3)S2)cc1 (centres undefined)	ALDH1A1 inh 11µM (no result: PNC assembly inh, HPGD inh)
Cc1ccc(C(=O)Nc2ncc3c(n2)CC(c2ccco2)CC3=O)cc1 (centres undefined)	ALDH1A1 inh inconclusive
CC1=CC(=C2C(=O)c3ccccc3C2=O)C=C(C)N1Cc1ccco1	ALDH1A1 inh 7.9µM
O=C(CCn1c(=O)oc2ccccc21)NCc1ccc2c(c1)OCO2	ALDH1A1 inh 16µM
O=S(=O)(CCN1C=CC(C(F)(F)F)=NCC1)c1ccc(F)cc1	ALDH1A1 inh inconclusive (no result: PNC assembly inh, HPGD inh)
Cc1ccc(-c2csc(NC(=O)CSc3nc(C)cc(=O)[nH]3)n2)cc1	PNC assembly inh -89, ALDH1A1 inh inconclusive, HPGD inh 28µM
O=C(NCc1ccco1)c1cccc(NC(=O)c2ccccc2)c1	none
O=C(c1cc2cc(Br)ccc2o1)N1CCCCC1	ALDH1A1 inh 22µM (no result: PNC assembly inh, HPGD inh)
COc1ccc(N/C=C2\CCc3ccccc3C2=O)cc1	ALDH1A1 inh inconclusive (no result: PNC assembly inh, HPGD inh)
O=C(NCCNC(=O)C(c1ccccc1)c1ccccc1)c1ccco1	PNC assembly inh inconclusive, ALDH1A1 inh 40µM
CC1CCCN(C(=O)c2cc(F)c(F)cc2Cl)C1 (centres undefined)	PNC assembly inh inconclusive, HPGD inh 6.3µM
COc1ccc(C(=O)C2CCN(C(=O)c3ccc(C)cc3)CC2)cc1	ALDH1A1 inh 5µM
O=C(COc1ncnc2ccccc12)NCCC1=CCCCC1	none
O=C(CN1CC(c2ccccc2)CC1=O)OCc1ccccc1F (centres undefined)	PNC assembly inh -91, ALDH1A1 inh 8.9µM
COc1cccc(-n2c(COc3ccc(C)cc3)nnc2SCC(=O)O)c1	HPGD inh 25.1µM
Cc1cc(C(F)F)n2nc(C(=O)Nc3sc4c(c3C#N)CCC(C)C4)nc2n1 (centres undefined)	ALDH1A1 inh inconclusive
